# Laboratory results taken from PubChem BioAssay AID932 (The Scripps Research Institute Molecular Screening Center, 2007).
# About 5,100 (2.5%) of roughly 200,000 compounds were called active. Many of the other results were omitted from the sample, so actives are more common in it than they were. A number with no mark means an inactive call.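 Rule for the calls: active = activation above the screen-wide mean activation plus 3 SD (cut at about 130% in these data); inactive = the rest.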 Where a SMILES comes first, the peptide text is derived from it. [ ]: non-standard residue; d: D form. ξ: configuration not given here. ξM = CSCCC(N)C(=O)O
# Assay: potentiators of IFN-gamma driven STAT1 reporter – cell-based, HTS, luciferase reporter, primary screen (AID 932);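 note: raw ratio to IFN-gamma control signal so 100% means no change and 0% no light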
# Conditions: NIH 3T3 STAT1-luciferase reporter, luminescence, at 5.5 µM, stronger effect = higher value, 100% = IFN-gamma alone, no compound
row,SMILES,activation (% of control)
1,COc1cc(C(=O)N[C@@H](C)C(=O)NCc2ccco2)cc(OC)c1OC,102%
2,COc1ccc(-c2nc(-c3ccccc3)no2)c(OC)c1,43.8%
3,Cc1cccc(OC(=O)c2sc3ncn(C)c(=O)c3c2C)c1,134% (active)
4,Cc1ccsc1/C=C1\SC(N2CCOCC2)=NC1=O,127%
5,CC1CCN(S(=O)(=O)c2ccc3ncn(CC(=O)N(C)C4CCCCC4)c(=O)c3c2)CC1,100%
6,NC(=O)c1ccc(CN2CCC(Cc3ccccc3)CC2)cc1,98.6%
7,N#CCSc1nc2ccc(N3CCOCC3)cc2c(=O)n1CCc1ccccc1,102%
8,COc1cccc(/C=C/C(=O)Nc2ccc3c(c2)OCCO3)c1,129% (active)
9,N#C/C(=C/c1cccc([N+](=O)[O-])c1)c1nnc2n1CCCCC2,100%
10,O=C(CSc1nnc2ccc(-c3ccncc3)nn12)N1CCCCC1,95.3%
11,Cc1ccnc(N2CCCC(C(=O)Nc3cc(F)ccc3C)C2)n1 (stereo not drawn),104%
12,CCNC(=S)NNC(=O)C1CCN(Cc2ccccc2)CC1,90.4%
13,CN(Cc1ccccc1)C(=O)CCc1ccccc1,104%
14,c1n[nH]c(NCc2ccc3c(c2)OCO3)n1,89.7%
15,CCOC(=O)C1CCN(c2ccc(C(=O)O)cc2[N+](=O)[O-])CC1,98.3%
16,Cc1ccc(Cc2nc(-c3cccc(C)c3)no2)cc1,115%
17,O=C(CN(CC1CCCO1)C(=O)CNS(=O)(=O)c1ccc(F)cc1)NCc1ccco1 (stereo not drawn),109%
18,Cc1cccc(NC(=O)c2ccc3ccccc3n2)n1,131% (active)
19,Cc1ccc(NC(=O)c2csc3c2CCCC3)cc1,176% (active)
20,CC1CN(CCOc2ccccc2[N+](=O)[O-])CC(C)O1 (stereo not drawn),101%
21,Cc1nc(N2CCCCC2)sc1C=O,96.9%
22,CCOc1ccc2cc(C#N)c(SCC(=O)OC)nc2c1,150% (active)
23,O=C(Nc1ccn(Cc2ccc(F)cc2)n1)c1ccncc1,94.9%

row,SMILES,activation (% of control)
1,CCN1CCc2nc(NC(=O)c3cc(F)c(F)cc3Cl)sc2C1,111%
2,Cc1ccnc(NC(=O)c2ccc(Cl)c([N+](=O)[O-])c2)c1,95.8%
3,CCCc1nc2ccccc2c(C(=O)OCC(=O)c2ccc3c(c2)NC(=O)CO3)c1CC,100%
4,O=C(Nc1cccc(-c2nnc(-c3ccccc3)o2)c1)C1CCCO1 (stereo not drawn),120%
5,COc1ccc(CCn2ccc(O)c(Cc3ccc(Cl)cc3Cl)c2=O)cc1OC,92.6%
6,NC(=O)N1CCc2ccccc21,98.2%
7,COC(C(=O)Nc1ccc(S(=O)(=O)Nc2ccc(C)c(C)c2)cc1)c1ccccc1 (stereo not drawn),108%
8,CCOC(=O)CNC(=O)c1nn(-c2cccc(OC)c2)c(=O)c2ccccc12,130% (active)
9,O=C(NCc1cn2ccsc2n1)Nc1ccc(Cl)cc1,102%
10,COc1cccc(CC2(CO)CCCN(CC3=Cc4cc(OC)ccc4OC3)C2)c1 (stereo not drawn),92%
11,OC(c1nnc(-c2ccccc2)o1)c1cccs1 (stereo not drawn),117%
12,Cc1cccc(NC(=S)NC(=O)c2ccc(Br)o2)c1,125%
13,CCOC(=O)c1ccc(NC2Nc3cc(C)nn3S2)cc1 (stereo not drawn),102%
14,O=C(Nc1ccc2c(c1)OCCO2)C1CCCN(c2ncccn2)C1 (stereo not drawn),143% (active)
15,CC(=O)Nc1ccc(/C(C)=N/NC(=O)CN(c2ccccc2Br)S(C)(=O)=O)cc1,97.6%
16,O=C(c1cccc2ccccc12)N1CCN(c2ccccc2F)CC1,101%
17,O=C(NCc1ccccc1)C1=C[C@@H](c2ccc(C(F)(F)F)cc2)C[C@@H](OCc2ccc(CO)cc2)O1,106%
18,Cc1nn(C)c(C)c1Sc1ccccc1N,99.2%
19,COc1ccc(-c2nn(-c3ccccc3)cc2/C=C\C(=O)N2CCOCC2)cc1[N+](=O)[O-],102%
20,CC(/C=N/NC(=O)c1ccncc1)=C\c1ccco1,98.5%
21,O=C(/C=C/c1ccc(N2CCOCC2)cc1)c1ccccc1,129% (active)
22,Cc1ccc(/C=N/NC(=O)CSc2nc3ccccc3o2)cc1,111%
23,Cc1ccc(NC(=O)C(=O)NCc2ccco2)c(C)c1,126%

row,SMILES,activation (% of control)
1,Cc1cc(C(=O)NNC(=S)Nc2ccccc2C)cs1,130% (active)
2,C/C(=N\Nc1nc2ccccc2[nH]1)c1cccs1,147% (active)
3,Cc1ccc(Oc2cnn(-c3ccccc3)c(=O)c2Br)cc1,108%
4,COc1ccccc1-n1c(C)nc2cc(C(=O)NCc3ccc4c(c3)OCO4)ccc21,98.5%
5,Cc1cc(O)c(NC(=O)c2ccc(C)c([N+](=O)[O-])c2)cc1C,103%
6,CC(=O)Nc1ccc(/C=N/NC(=O)c2cccs2)cc1,136% (active)
7,O=C(NC1=NCCS1)[C@H](Cc1ccccc1)N1C(=O)c2ccccc2C1=O,107%
8,CCCN(C(=O)CSc1nnnn1C)c1c(N)n(Cc2ccccc2)c(=O)[nH]c1=O,101%
9,CC(=O)c1cc(C#N)c(SCC(=O)C(C)(C)C)nc1C,140% (active)
10,CN1CCN(c2ccc(NC(=O)c3ccc4c(c3)OCCO4)cc2Cl)CC1,144% (active)
11,COc1ccc(C2Nc3ccccc3C(=O)N2Cc2ccccc2)cc1Cn1nnc2ccccc21 (stereo not drawn),101%
12,CC1=NN(c2ccccc2)C(=O)C1C(=O)c1ccc([N+](=O)[O-])cc1 (stereo not drawn),94.7%
13,Cc1ccc(NC(=O)c2ccc(S(=O)(=O)NCC3CCCO3)cc2)cc1C (stereo not drawn),103%
14,O=c1c(Cl)c(NC2CC2)cnn1-c1ccccc1,108%
15,CCOC(=O)/C(C#N)=C/c1ccc(N2CCN(Cc3ccccc3)CC2)cc1,107%
16,Cc1ccc(-n2c(SCC(=O)N3c4ccccc4Sc4ccccc43)nnc2-c2ccncc2)cc1,109%
17,COC(=O)CNC(=O)C(CCSC)NC(C)=O (stereo not drawn) (Ac-[ξM]-Gly-OMe),99.5%
18,Cc1c(Cl)cccc1NC(=S)N(Cc1ccccc1)Cc1cccnc1,94.9%
19,N/C(=N\OC(=O)/C=C/c1ccccc1)c1ccc(Br)cc1,98.9%
20,O=C(NCCc1ccccc1)c1ccc(OCCOc2ccccc2)cc1,109%
21,C/C(CCC(=O)OC[C@H]1O[C@H](C#Cc2ccccc2)C=C[C@@H]1Oc1ccc(C)cc1)=N\OC[C@@H](O)[C@H]1O[C@@H]2OC(C)(C)O[C@@H]2[C@H]1O,106%
22,CC(C)(C)c1ccc(/C=C/C(=O)Nc2ncccn2)cc1,138% (active)
